Data from the supplement of paper PMC10849652.
Targets with a hit are over-represented here; the source holds about 7,900 in all. About 0.6% of all pairs of compound and target were hits. Unmarked numbers belong to inactive results.

Experiments:
Assay in all cases: log2 fold change, soluble protein after heating vs DMSO (PISA); higher = thermal stabilisation; K562 cells, 10 uM, 30 min; active = over 0.2 and 3.5 SD of the protein, either way, in both replicates (recomputed)
[1] = compound: COC1=CC=C(C=C1)CN2C=CC3=C2C=C(C=C3)C(=O)NO
In short: (§1)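 K562 cells at 2×10^6 cells/mL were treated for 30 min with 10 μM compound, and aliquots were heated for 3 min over 48°C-58°C before pooling. Extraction used PBS with 0.5% NP-40 at 4°C, and soluble protein was the supernatant after 21,000xg for 90 min, measured by TMTpro 16plex LC-MS/MS with channel sums equalised. Thermal stability values, relative to control samples and from duplicates, are log2 fold changes.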

filanesib = compound: CON(C)C(=O)N1N=C(c2cc(F)ccc2F)S[C@@]1(CCCN)c1ccccc1 [filanesib]
In short: as §1

zotarolimus = compound: CO[C@H]1C[C@@H]2CC[C@@H](C)[C@@](O)(O2)C(=O)C(=O)N2CCCC[C@H]2C(=O)O[C@H]([C@H](C)C[C@@H]2CC[C@H](n3cnnn3)[C@H](OC)C2)CC(=O)[C@H](C)/C=C(\C)[C@@H](O)[C@@H](OC)C(=O)[C@H](C)C[C@H](C)/C=C/C=C/C=C/1C [zotarolimus]
In short: as §1

idasanutlin = compound: COc1cc(C(=O)O)ccc1NC(=O)[C@@H]1N[C@@H](CC(C)(C)C)[C@](C#N)(c2ccc(Cl)cc2F)[C@H]1c1cccc(Cl)c1F [idasanutlin]
In short: as §1

alisertib = compound: COc1cc(Nc2ncc3c(n2)-c2ccc(Cl)cc2C(c2c(F)cccc2OC)=NC3)ccc1C(=O)O [alisertib]
In short: as §1

[2] = compound: COc1cc2nc(-c3cc(F)ccc3O)nc(N[C@@H]3CNC[C@H]3C(C)(C)O)c2cc1OC
In short: as §1

gefitinib = compound: COc1cc2ncnc(Nc3ccc(F)c(Cl)c3)c2cc1OCCCN1CCOCC1 [gefitinib]
In short: as §1

[3] = compound: COc1cccc2cc(-c3nc([C@H]4CC[C@H](C(=O)O)CC4)n4ncnc(N)c34)[nH]c12
In short: as §1

lapatinib = compound: CS(=O)(=O)CCNCc1ccc(-c2ccc3ncnc(Nc4ccc(OCc5cccc(F)c5)c(Cl)c4)c3c2)o1 [lapatinib]
In short: as §1

pictilisib = compound: CS(=O)(=O)N1CCN(Cc2cc3nc(-c4cccc5[nH]ncc45)nc(N4CCOCC4)c3s2)CC1 [pictilisib]
In short: as §1

Chain of UniProt Q92696 (Q92696 whole entry, looked up): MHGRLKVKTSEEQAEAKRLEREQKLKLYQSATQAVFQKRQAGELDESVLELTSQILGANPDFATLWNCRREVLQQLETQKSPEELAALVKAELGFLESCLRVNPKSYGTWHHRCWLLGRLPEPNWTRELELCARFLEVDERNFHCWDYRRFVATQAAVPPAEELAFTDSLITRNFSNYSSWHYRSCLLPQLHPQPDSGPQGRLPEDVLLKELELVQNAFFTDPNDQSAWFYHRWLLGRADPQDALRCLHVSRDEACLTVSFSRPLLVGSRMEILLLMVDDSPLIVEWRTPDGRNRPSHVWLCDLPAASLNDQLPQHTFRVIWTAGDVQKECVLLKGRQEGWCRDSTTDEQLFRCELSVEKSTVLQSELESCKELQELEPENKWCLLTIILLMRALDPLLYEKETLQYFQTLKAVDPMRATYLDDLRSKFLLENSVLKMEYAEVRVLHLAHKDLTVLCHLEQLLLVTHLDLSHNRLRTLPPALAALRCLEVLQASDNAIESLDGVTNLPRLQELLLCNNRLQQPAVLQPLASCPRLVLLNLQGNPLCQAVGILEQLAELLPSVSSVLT
Chain of UniProt Q5T160 (Q5T160 whole entry, looked up): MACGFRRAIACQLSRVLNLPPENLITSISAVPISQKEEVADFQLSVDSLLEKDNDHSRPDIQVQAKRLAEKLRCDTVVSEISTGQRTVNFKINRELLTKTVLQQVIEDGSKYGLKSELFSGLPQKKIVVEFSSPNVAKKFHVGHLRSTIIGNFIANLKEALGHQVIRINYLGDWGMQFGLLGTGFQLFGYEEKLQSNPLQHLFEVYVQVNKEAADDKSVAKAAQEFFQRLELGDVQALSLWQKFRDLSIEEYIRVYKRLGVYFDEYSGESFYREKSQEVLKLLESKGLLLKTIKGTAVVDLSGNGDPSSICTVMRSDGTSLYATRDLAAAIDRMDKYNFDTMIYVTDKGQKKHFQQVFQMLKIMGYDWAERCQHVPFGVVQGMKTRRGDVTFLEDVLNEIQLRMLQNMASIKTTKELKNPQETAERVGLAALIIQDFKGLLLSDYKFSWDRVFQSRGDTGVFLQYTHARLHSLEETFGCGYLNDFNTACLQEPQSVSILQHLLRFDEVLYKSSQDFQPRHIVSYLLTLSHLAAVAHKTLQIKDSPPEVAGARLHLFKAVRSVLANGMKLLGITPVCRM
Chain of UniProt O75446 (O75446 whole entry, looked up): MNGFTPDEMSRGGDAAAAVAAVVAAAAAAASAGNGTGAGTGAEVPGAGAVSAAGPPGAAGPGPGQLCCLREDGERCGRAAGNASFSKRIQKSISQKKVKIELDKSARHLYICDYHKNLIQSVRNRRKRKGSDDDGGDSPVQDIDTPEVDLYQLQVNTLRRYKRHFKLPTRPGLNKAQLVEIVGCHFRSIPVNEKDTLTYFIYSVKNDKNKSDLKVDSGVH
Chain of UniProt Q8N122 (Q8N122 whole entry, looked up): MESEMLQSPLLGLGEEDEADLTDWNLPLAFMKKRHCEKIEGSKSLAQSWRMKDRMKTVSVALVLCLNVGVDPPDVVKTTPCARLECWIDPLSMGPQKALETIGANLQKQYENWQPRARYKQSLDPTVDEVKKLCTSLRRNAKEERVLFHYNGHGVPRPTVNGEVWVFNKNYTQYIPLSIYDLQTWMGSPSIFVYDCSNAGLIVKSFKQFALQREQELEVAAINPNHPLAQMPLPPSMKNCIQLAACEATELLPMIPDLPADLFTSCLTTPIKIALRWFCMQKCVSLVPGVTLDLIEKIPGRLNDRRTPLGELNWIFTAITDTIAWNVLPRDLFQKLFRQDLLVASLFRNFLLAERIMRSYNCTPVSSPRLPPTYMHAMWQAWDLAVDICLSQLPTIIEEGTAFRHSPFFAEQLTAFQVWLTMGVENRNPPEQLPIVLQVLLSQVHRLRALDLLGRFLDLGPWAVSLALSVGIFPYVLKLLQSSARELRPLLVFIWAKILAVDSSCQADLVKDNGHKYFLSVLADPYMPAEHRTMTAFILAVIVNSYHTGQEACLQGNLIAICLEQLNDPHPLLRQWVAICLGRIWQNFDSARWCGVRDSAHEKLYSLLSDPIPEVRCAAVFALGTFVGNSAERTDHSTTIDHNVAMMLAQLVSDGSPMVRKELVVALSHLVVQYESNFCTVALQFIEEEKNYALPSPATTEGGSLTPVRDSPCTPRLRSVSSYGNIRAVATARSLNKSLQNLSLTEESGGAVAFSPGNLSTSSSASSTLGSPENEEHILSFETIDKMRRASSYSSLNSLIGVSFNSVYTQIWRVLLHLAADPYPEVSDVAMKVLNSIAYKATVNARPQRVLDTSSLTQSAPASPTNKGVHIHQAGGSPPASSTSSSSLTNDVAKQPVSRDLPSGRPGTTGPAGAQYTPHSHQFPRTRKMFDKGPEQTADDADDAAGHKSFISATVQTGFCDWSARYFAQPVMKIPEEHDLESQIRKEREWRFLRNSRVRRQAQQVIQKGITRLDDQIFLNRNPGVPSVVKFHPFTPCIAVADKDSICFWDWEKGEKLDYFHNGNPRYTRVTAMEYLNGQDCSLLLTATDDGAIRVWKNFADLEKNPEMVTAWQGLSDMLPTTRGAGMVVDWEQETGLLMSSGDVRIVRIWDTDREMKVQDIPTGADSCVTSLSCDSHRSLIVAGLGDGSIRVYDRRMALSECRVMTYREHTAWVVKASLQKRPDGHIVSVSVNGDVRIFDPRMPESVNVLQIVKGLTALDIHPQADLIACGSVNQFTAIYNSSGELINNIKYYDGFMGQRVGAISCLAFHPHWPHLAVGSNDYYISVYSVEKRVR
Chain of UniProt Q9Y6Y8 (Q9Y6Y8 whole entry, looked up): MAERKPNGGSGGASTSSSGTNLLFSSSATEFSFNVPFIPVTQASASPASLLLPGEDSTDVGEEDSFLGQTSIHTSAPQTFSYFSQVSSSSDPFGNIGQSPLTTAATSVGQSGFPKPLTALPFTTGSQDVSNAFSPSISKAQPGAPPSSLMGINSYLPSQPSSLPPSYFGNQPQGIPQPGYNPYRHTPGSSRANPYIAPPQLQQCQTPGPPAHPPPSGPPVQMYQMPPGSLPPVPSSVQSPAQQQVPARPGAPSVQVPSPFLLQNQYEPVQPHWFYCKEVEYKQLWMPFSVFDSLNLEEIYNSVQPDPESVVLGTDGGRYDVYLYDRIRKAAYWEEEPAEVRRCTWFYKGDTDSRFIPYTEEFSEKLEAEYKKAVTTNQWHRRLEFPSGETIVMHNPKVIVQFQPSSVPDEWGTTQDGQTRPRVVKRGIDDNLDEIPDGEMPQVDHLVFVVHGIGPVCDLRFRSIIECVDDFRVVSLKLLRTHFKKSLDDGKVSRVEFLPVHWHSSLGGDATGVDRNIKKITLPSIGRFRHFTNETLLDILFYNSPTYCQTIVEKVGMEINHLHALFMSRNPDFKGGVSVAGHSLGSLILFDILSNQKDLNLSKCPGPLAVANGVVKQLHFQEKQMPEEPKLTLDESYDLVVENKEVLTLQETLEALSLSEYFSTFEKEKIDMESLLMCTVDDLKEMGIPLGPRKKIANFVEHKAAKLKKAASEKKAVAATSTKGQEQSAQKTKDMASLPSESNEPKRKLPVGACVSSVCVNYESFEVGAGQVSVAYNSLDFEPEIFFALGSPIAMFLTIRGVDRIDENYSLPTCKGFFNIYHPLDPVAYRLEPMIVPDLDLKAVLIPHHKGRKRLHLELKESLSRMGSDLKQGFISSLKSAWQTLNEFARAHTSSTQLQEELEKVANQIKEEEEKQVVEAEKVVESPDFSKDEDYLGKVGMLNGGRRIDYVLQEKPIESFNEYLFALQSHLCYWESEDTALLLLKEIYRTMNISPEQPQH
Chain of UniProt P49756 (P49756 whole entry, looked up): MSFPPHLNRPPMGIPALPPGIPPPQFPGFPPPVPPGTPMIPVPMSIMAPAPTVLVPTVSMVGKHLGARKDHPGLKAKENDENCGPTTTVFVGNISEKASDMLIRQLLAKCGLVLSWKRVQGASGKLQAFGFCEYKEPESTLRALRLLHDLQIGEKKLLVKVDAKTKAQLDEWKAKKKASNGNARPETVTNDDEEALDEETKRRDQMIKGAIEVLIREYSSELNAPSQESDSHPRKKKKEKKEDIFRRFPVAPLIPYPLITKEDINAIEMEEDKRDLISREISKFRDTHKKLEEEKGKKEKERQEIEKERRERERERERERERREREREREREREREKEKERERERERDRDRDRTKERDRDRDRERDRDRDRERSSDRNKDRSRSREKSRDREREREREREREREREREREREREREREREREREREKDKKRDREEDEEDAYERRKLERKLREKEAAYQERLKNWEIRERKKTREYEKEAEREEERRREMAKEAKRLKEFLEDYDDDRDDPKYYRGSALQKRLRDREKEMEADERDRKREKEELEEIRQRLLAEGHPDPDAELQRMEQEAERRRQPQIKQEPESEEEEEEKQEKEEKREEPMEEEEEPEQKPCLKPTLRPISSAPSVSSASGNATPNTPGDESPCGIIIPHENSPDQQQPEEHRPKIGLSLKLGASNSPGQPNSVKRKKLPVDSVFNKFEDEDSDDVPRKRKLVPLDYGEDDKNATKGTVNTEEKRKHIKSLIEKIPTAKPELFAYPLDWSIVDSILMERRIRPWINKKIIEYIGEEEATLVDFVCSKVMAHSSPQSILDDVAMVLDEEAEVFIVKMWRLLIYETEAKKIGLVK
Chain of UniProt Q7L099 (Q7L099 whole entry, looked up): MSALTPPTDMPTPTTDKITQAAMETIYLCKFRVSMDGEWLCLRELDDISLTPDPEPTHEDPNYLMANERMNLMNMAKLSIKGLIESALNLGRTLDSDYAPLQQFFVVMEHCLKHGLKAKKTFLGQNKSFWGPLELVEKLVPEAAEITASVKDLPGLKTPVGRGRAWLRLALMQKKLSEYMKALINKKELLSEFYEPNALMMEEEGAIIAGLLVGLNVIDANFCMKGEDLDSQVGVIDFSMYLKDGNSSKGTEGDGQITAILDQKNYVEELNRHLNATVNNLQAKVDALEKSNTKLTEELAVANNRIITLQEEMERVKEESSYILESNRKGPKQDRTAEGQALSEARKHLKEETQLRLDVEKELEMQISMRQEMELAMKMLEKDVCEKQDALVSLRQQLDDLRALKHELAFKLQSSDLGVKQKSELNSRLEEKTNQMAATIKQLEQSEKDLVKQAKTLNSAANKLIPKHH

Target | log2 fold change [1] | log2 fold change (filanesib) | log2 fold change (zotarolimus) | log2 fold change (idasanutlin) | log2 fold change (alisertib) | log2 fold change [2] | log2 fold change (gefitinib) | log2 fold change [3] | log2 fold change (lapatinib) | log2 fold change (pictilisib)
RCOR3 isoform 3 (UniProt Q9P2K3) | -0.019 | 0.084 | -0.011 | -0.046 | -0.145 | 0.14 | 0.013 | 0.011 | 0 | -0.106
SAMSN1 isoform 3 (UniProt Q9NSI8) | 0.013 | -0.021 | 0.034 | -0.026 | 0.007 | -0.001 | 0.007 | -0.029 | -0.009 | -0.001
RNF167 (UniProt Q9H6Y7) | -0.062 | -0.032 | -0.033 | 0.018 | -0.014 | -0.084 | -0.013 | 0.016 | 0.024 | -0.029
RAP1GDS1 isoform 5 (UniProt P52306) | -0.026 | -0.019 | 0.022 | -0.023 | -0.041 | -0.025 | 0.066 | -0.072 | 0.091 | 0.015
RPTOR (UniProt Q8N122) | 0.042 | -0.077 | -0.194 | -0.066 | -0.054 | -0.056 | 0.007 | -0.072 | 0.028 | -0.022
RETREG3 (UniProt Q86VR2) | -0.038 | -0.136 | -0.053 | -0.008 | 0.029 | -0.141 | 0.035 | 0.106 | 0.037 | 0.102
ROCK2 (UniProt O75116) | -0.009 | -0.006 | 0.023 | 0 | 0.072 | 0.135 | 0.045 | -0.038 | -0.029 | 0.071
SEC23IP (UniProt Q9Y6Y8) | -0.006 | 0 | -0.002 | 0.016 | 0 | -0.065 | 0.009 | -0.096 | 0.035 | -0.006
RUFY3 isoform 3 (UniProt Q7L099) | -0.06 | 0.053 | 0.003 | -0.108 | 0.155 | 0.045 | 0.08 | -0.122 | -0.01 | 0.018
SAFB2 (UniProt Q14151) | -0.044 | 0.409 (active) | 0.017 | 0.085 | -0.045 | -0.046 | 0 | -0.037 | 0.048 | -0.032
RIPK1 (UniProt Q13546) | 0 | 0.049 | 0.098 | 0.022 | -0.052 | 0.032 | 0.043 | -0.214 | 0.055 | 0.027
RRAGC (UniProt Q9HB90) | -0.028 | -0.095 | -0.009 | -0.065 | -0.003 | 0.011 | -0.01 | 0.057 | -0.01 | 0.066
RPS9 (UniProt P46781) | -0.036 | 0.237 | 0.032 | 0.098 | -0.101 | -0.083 | -0.055 | -0.211 | 0.084 | -0.195
SELENOH (UniProt Q8IZQ5) | 0.204 | -0.077 | 0.035 | 0.02 | -0.27 | -0.114 | -0.028 | -0.038 | 0.08 | -0.074
RB1 (UniProt P06400) | -0.028 | -0.08 | 0.011 | 0 | -0.016 | -0.325 (active) | 0.006 | 0.052 | 0.025 | 0.033
RHOA (UniProt P61586) | 0.284 (active) | -0.012 | -0.054 | 0.1 | -0.085 | -0.118 | 0.036 | -0.012 | 0.036 | -0.178
SAP30 (UniProt O75446) | 0.089 | 0.044 | 0.047 | 0.024 | -0.015 | -0.059 | 0.003 | -0.095 | -0.035 | -0.068
RGS10 (UniProt O43665) | -0.023 | -0.081 | 0.115 | 0.086 | -0.053 | 0.003 | 0.056 | -0.014 | 0.029 | -0.028
RNASET2 (UniProt O00584) | 0.012 | -0.155 | -0.013 | -0.021 | -0.046 | -0.097 | -0.081 | 0.035 | -0.028 | 0.024
RNF14 (UniProt Q9UBS8) | 0.034 | -0.093 | 0.018 | 0.043 | -0.035 | -0.038 | 0.003 | -0.048 | 0.006 | 0.045
SCAF8 isoform 2 (UniProt Q9UPN6) | 0.026 | 0.002 | 0.022 | -0.003 | -0.027 | 0.048 | 0.058 | 0.015 | -0.007 | -0.055
RABGGTA (UniProt Q92696) | 0.019 | -0.013 | 0.022 | -0.019 | 0.016 | -0.007 | 0.041 | 0.017 | 0.002 | 0.067
RBIS (UniProt Q8N0T1) | -0.069 | 0.077 | -0.075 | 0.061 | -0.053 | -0.018 | -0.056 | -0.012 | 0.012 | -0.04
RBM25 (UniProt P49756) | 0.285 (active) | 0.112 | 0.022 | 0.022 | -0.044 | -0.035 | 0.001 | 0.043 | -0.024 | 0.052
RAB5C isoform 2 (UniProt P51148) | -0.002 | -0.053 | -0.015 | -0.055 | -0.095 | 0.015 | 0.013 | 0.038 | -0.027 | -0.017
RARS2 (UniProt Q5T160) | 0.009 | -0.245 (active) | 0.007 | -0.071 | -0.016 | -0.028 | -0.013 | 0.051 | 0.051 | -0.031
RRP9 (UniProt O43818) | -0.011 | 0.143 | -0.059 | 0.171 | -0.14 | -0.061 | 0.027 | 0.047 | 0.037 | -0.04
